Active and inactive are the calls of the source. Calls come from the whole dose curve; as a rule, active = well fitted curve in the direction sought with a large enough effect in the repeat runs; inconclusive = weak or mixed curves; inactive = flat fitted curve, though single readings scatter.
Experiment: qHTS assay to test for compound auto fluorescence at 535 nm (green) in HEK293 cell free culture (AID 720682)
Conditions: cell-free medium, green autofluorescence 485/535 nm; series mostly up to 91.3 µM
Text: U.S. Tox21 Program National Center for Advancing Translational Sciences [NCATS] NIH Chemical Genomics Center [NCGC] U.S. Environmental Protection Agency [EPA] National Institutes of Environmental Health Sciences [NIEHS] National Toxicology Program [NTP] U.S. Food and Drug Administration [FDA] Tox21 Assay Overview: Compound auto fluorescence often interferes with screening of the compound library against various biological targets and signaling pathways. Some of these compounds may have fluorophoric properties. Such properties may interfere with the assay outputs resulting in false positives and/or negatives. To decrease such complications and ensure the compound activities are relevant in terms of biological response, the Tox21 10K compound library was screened for auto fluorescence. From the fluorophores used as reporter signals in our screening assays, the auto fluorescence equivalencies of compounds against three fluorophores have been evaluated: Triamterene, Fluorescein and Rose Bengal sodium for blue, green and red fluorescence, respectively. The fluorescence intensities were measured using Excitation/Emission wavelengths at 405/460nm, 485/535nm and 540/590nm for blue, green and red labels, respectively. This assay includes the green fluorescence data.
Tox21 Assay Protocol Summary: 5 uL of culture medium (DMEM containing 10% FBS) per well was dispensed into black wall/clear bottom 1536-well plates using a Multidrop Combi Dispenser (ThermoFisher Scientific, Waltham, MA). After 23 nL compound or DMSO vehicle was transferred into assay plate by a pintool work station (Kalypsys, San Diego, CA), fluorescence intensities in the assay plates were measured by an Envision (PerkinElmer, Shelton, CT) plate reader using three labels for measuring blue, green and red fluorescence at […] 460, 535 and 590nm respectively.

| Compound | outcome |
| --- | --- |
| COP(=O)(NC(C)=O)SC (stereo not given) | inactive |
| ClC(Cl)(Cl)c1ccccc1 | inactive |
| N#CC(c1ccccc1)c1ccccc1 | inactive |
| CCOP(=S)(OCC)OP(=S)(OCC)OCC | inactive |
| CS(=O)(=O)NC(=O)c1cc(Oc2ccc(C(F)(F)F)cc2Cl)ccc1[N+](=O)[O-] | inactive |
| Clc1ccccc1-c1nnc(-c2ccccc2Cl)nn1 | inactive |
| COc1ccc(C=O)cc1OC | inactive |
| CCC[CH2][Sn]([Cl])([Cl])[CH2]CCC | inactive |
| CCCCOCC1CO1 (stereo not given) | inactive |
| CC(C)(C#N)N=NC(C)(C)C#N | inactive |
| Oc1ccc(Cl)cc1Cl | inactive |
| Clc1ccc(C(Cl)(Cl)Cl)cc1 | inactive |
| CC(C)(O)C(=O)Nc1ccc([N+](=O)[O-])c(C(F)(F)F)c1 | inactive |
| [CH3][Sn]([Cl])([Cl])[Cl] | inactive |
| ClC(Cl)=C(Cl)C(Cl)=C(Cl)Cl | inactive |
| CC[n+]1c(-c2ccccc2)c2cc(N)ccc2c2ccc(N)cc21 | inactive |
| CCOP(=O)(O)OCC (tested in a mixture with another compound) | inactive |
| Cl | inactive |
| Brc1ccc(Br)cc1 | inactive |
| CCOC(=O)c1ccccc1N | inactive |

| Compound | outcome |
| --- | --- |
| c1ccc2c(c1)Nc1ccccc1S2 | inactive |
| c1ccc(C2CO2)cc1 (stereo not given) | inactive |
| COP(=S)(OC)Oc1ccc(Sc2ccc(OP(=S)(OC)OC)cc2)cc1 | inactive |
| Clc1cccc(Cl)c1 | inactive |
| COP(=S)(OC)SCn1nnc2ccccc2c1=O | inactive |
| CCCCCCCC[N+](C)(CCCCCCCC)CCCCCCCC | inactive |
| O=P(OCCCl)(OCCCl)OCCCl | inactive |
| COP(=S)(OC)Oc1ccc(S(=O)(=O)N(C)C)cc1 | inactive |
| CN(C)P(=O)(N(C)C)N(C)C | inactive |
| CC(O)CN(CC(C)O)CC(C)O (stereo not given) | inactive |
| ClCC(Cl)CCl | inactive |
| Nc1ncn[nH]1 | inactive |
| O=C(O)c1nn(Cc2ccc(Cl)cc2Cl)c2ccccc12 | inactive |
| CSc1nc(NC(C)C)nc(NC(C)C)n1 | inactive |
| CCC1(c2ccc(N)cc2)CCC(=O)NC1=O (stereo not given) | inactive |
| CCCCC(C#N)(Cn1cncn1)c1ccc(Cl)cc1 (stereo not given) | inactive |
| O=[N+]([O-])c1ccc(Cl)c([N+](=O)[O-])c1 | inactive |
| Oc1ccc(Cl)cc1Cc1ccccc1 | inactive |
| Cc1ccc([N+](=O)[O-])cc1 | inactive |
| ClCc1ccccn1 | inactive |
